Inconclusive results are not listed. The source made the active and inactive calls. Unless noted, calls come from the whole dose curve.
Tests used:
[1] = Cell Viability - BJ (AID 421); details: BJ fibroblast viability, qHTS;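 note: potency is the fitted concentration of half-maximal effect; cells exposed to compound for 40 hours at 37 °C before readout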
Outline: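 Cytotoxicity in human BJ foreskin fibroblasts is scored as loss of cellular ATP after a 40-hour exposure, measured by luciferase luminescence. Controls are DMSO and 100 uM tamoxifen.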

[2] = Cell Viability - Jurkat (AID 426;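 active = dose-dependent loss of cell ATP signal giving a full or clear fitted curve, ranked by lower potency value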; note: potency is the fitted concentration of half-maximal effect); details: qHTS
Outline: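 Jurkat (clone E6-1, human T-cell leukemia) cells, 5000/well in complete medium, were exposed to compound for 40 hr at 37 °C. Viability was read as intracellular ATP by CellTiter-Glo luminescence; AC50 came from Hill fits of concentration-response data.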

[3] = Cell Viability - Hek293 (AID 427;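 active = compounds whose dose-response curve shows a full or clear partial loss of cell viability, called from curve shape rather than a numeric limit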;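 note: potency is the fitted concentration of half-maximal effect; cells exposed to compound for 40 hours at 37 °C before reading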); details: qHTS
Outline: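 qHTS, human embryonic kidney (adenovirus-transformed) cells; 40 hr cpd, 37 °C; CellTiter-Glo ATP luminescence. Norm: DMSO = 0, 100 uM tamoxifen = 100% inhibition. Hill-fit AC50.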

[4] = Cell Viability - HepG2 (AID 433); details: qHTS;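 note: potency is the fitted concentration of half-maximal effect; potency for ATP loss meaning cytotoxicity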
Outline: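 Read-out is luciferase-based quantitation of cellular ATP as a measure of viable HepG2 cells after 40 h treatment at 37 °C. Signal decrease is scaled between DMSO-only and 100 uM tamoxifen controls, with AC50 fitted by the Hill equation.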

[5] = Cell Viability - MRC5 (AID 434); details: MRC5 lung fibroblast viability, qHTS;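 note: potency is the fitted concentration of half-maximal effect; potency reflects cytotoxicity seen as loss of intracellular ATP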
Outline: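 qHTS cytotoxicity in human lung fibroblast MRC5 cells; 40 hr treatment, 37 °C; cellular ATP by luciferase luminescence; DMSO = 0%, 100 uM tamoxifen = 100% inhibition; Hill-fit AC50.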

[6] = Cell Viability - SK-N-SH (AID 435); details: SK-N-SH neuroblastoma cell viability qHTS;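 note: potency is the fitted concentration of half-maximal effect; compound exposure lasted 40 h at 37 °C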
Outline: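 Luminescent ATP signal served as the viability read-out after 40 hours of compound treatment of human neuroblastoma SK-N-SH cells. Concentration-response data, scaled between DMSO and 100 uM tamoxifen, gave AC50 values by standard Hill modeling.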

[7] = molecular target: Mitogen-activated protein kinase 10 (Mus musculus) (UniProt Q61831); test: JNK3 AlphaScreen Assay (AID 530; active = well fitted curve in either direction with a large enough effect, not every such curve was filed as active;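 note: kinase came from lysate of stimulated human HepG2 cells; signal reports phosphorylation of biotinylated GST-cJun 1-79 at Ser73 with 10 µM ATP; % is set by controls: 0 for no effect and ±100 for the full control effect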); details: JNK3 lysate, c-Jun phosphorylation; series mostly up to 57.1 µM
Outline: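 Room-temperature AlphaScreen kinase assay; pre-activated HepG2 lysate as JNK3 source, biotin-GST-cJun(1-79) substrate, 10 uM ATP, compound 15 min preincubation.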

[8] = Cell Viability - N2a (AID 540; active = well fitted curve in the direction sought with a large enough effect; an effect the other way counts as inactive or inconclusive;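 note: plate controls were DMSO alone for no effect and tamoxifen control for full effect; nearly all actives have a fitted effect of over 45% in size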); details: N2a mouse neuroblastoma cell viability; activity change, negative = cytotoxicity: at 92.2 µM (top of the series)
Outline: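 Mouse neuroblastoma N2a cells (1500/well) were preincubated 5 hr at 37 °C, then exposed to compounds for 40 hr at 37 °C in complete medium. Viability was read as intracellular ATP by CellTiter-Glo luminescence; AC50 from Hill fits.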

[9] = Cell Viability - NIH 3T3 (AID 541; active = well fitted curve in the direction sought with a large enough effect; an effect the other way counts as inactive or inconclusive;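 note: plate controls were DMSO alone for no effect and tamoxifen positive control for full effect; nearly all actives have a fitted effect of over 25% in size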); details: NIH 3T3 cell viability, qHTS; activity change, negative = cytotoxicity: at 92.2 µM (top of the series)
Outline: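 NIH 3T3 mouse embryo fibroblasts (1000 cells/well) were plated in complete medium and treated with compound for 40 hr at 37 °C. Viability was read as intracellular ATP by CellTiter-Glo luminescence; AC50 values came from Hill-equation fits of concentration-response data.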

[10] = Cell Viability - HUV-EC-C (AID 542; active = well fitted curve in the direction sought with a large enough effect; an effect the other way counts as inactive or inconclusive; note: % is set by controls: 0 for no effect and ±100 for the full control effect; nearly all actives have a fitted effect of over 35% in size); details: HUV-EC-C endothelial cell viability, qHTS; series mostly up to 92.2 µM
Outline: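 HUV-EC-C normal human vascular endothelial cells, 1000 cells/well, pre-incubated 5 hr at 37 °C, then exposed to compounds for 40 hr at 37 °C in complete medium. Viability measured as intracellular ATP by CellTiter-Glo luminescence; AC50 from Hill fits.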

O=C(O)/C=C/C(=O)O
inactive: Potency [1] > 92 µM | Potency [2] > 92 µM | Potency [3] > 92 µM | Potency [4] > 92 µM | Potency [5] > 92 µM | Potency [6] > 92 µM | outcome [7] | activity change, negative = cytotoxicity [8] 4.39% | Potency [9] | Potency [10]

C=CCCCC
inactive: Potency [1] > 92 µM | Potency [2] > 92 µM | Potency [3] > 92 µM | Potency [4] > 92 µM | Potency [5] > 92 µM | Potency [6] > 92 µM | outcome [7] | activity change, negative = cytotoxicity [8] 6.23% | Potency [9] | Potency [10]

Cc1ccc(C)c(N)c1
inactive: Potency [1] > 92 µM | Potency [2] > 92 µM | Potency [3] > 92 µM | Potency [4] > 92 µM | Potency [5] > 92 µM | Potency [6] > 92 µM | outcome [7] | activity change, negative = cytotoxicity [8] -15.8% | Potency [9] | Potency [10]

O=Cc1ccccc1Cl
inactive: Potency [1] > 92 µM | Potency [2] > 92 µM | Potency [3] > 92 µM | Potency [4] > 92 µM | Potency [5] > 92 µM | Potency [6] > 92 µM | outcome [7] | activity change, negative = cytotoxicity [8] -4.91% | Potency [9] | Potency [10]

CCCCCCCCCCCCOCC1CO1 (stereo not given)
inactive: Potency [1] > 92 µM | Potency [2] > 92 µM | Potency [3] > 92 µM | Potency [4] > 92 µM | Potency [5] > 92 µM | Potency [6] > 92 µM | outcome [7] | activity change, negative = cytotoxicity [8] 0.002% | Potency [9] | Potency [10]

CCC(C)O (stereo not given)
inactive: Potency [1] > 92 µM | Potency [2] > 92 µM | Potency [3] > 92 µM | Potency [4] > 92 µM | Potency [5] > 92 µM | Potency [6] > 92 µM | outcome [7] | activity change, negative = cytotoxicity [8] -8.95% | Potency [9] | Potency [10]

CC(N)CN (stereo not given)
inactive: Potency [1] > 92 µM | Potency [2] > 92 µM | Potency [3] > 92 µM | Potency [4] > 92 µM | Potency [5] > 92 µM | Potency [6] > 92 µM | outcome [7] | activity change, negative = cytotoxicity [8] 3.26% | Potency [9] | Potency [10]

CCC(C)(C)C
inactive: Potency [1] > 92 µM | Potency [2] > 92 µM | Potency [3] > 92 µM | Potency [4] > 92 µM | Potency [5] > 92 µM | Potency [6] > 92 µM | outcome [7] | activity change, negative = cytotoxicity [8] -21.6% | Potency [9] | Potency [10]

Nc1cccc(O)c1
inactive: Potency [1] > 92 µM | Potency [2] > 92 µM | Potency [3] > 92 µM | Potency [4] > 92 µM | Potency [5] > 92 µM | Potency [6] > 92 µM | outcome [7] | activity change, negative = cytotoxicity [8] 4.14% | Potency [9] | Potency [10]

CC1(N)CCC(C(C)(C)N)CC1 (stereo not given)
inactive: Potency [1] > 92 µM | Potency [2] > 92 µM | Potency [3] > 92 µM | Potency [4] > 92 µM | Potency [5] > 92 µM | Potency [6] > 92 µM | outcome [7] | activity change, negative = cytotoxicity [8] -2.82% | Potency [9] | Potency [10]

C[C@@H]1CC2(OC[C@]3(C)O[C@H]23)O[C@H]2C[C@@]3(C)[C@@H]4CC[C@H]5C(C)(C)C(O[C@@H]6OC[C@@H](O)[C@H](O)[C@H]6O)CC[C@@]56C[C@@]46CC[C@]3(C)[C@@H]12 (stereo not given in full)
inactive: Potency [1] > 92 µM | Potency [2] > 92 µM | Potency [3] > 92 µM | Potency [4] > 92 µM | Potency [5] > 92 µM | Potency [6] > 92 µM | outcome [7] | activity change, negative = cytotoxicity [8] 11% | Potency [9] | Potency [10]

CCC(=O)/C=C/C1C(C)=CCCC1(C)C (stereo not given)
inactive: Potency [1] > 92 µM | Potency [2] > 92 µM | Potency [3] > 92 µM | Potency [4] > 92 µM | Potency [5] > 92 µM | Potency [6] > 92 µM | outcome [7] | activity change, negative = cytotoxicity [8] -6.46% | Potency [9] | Potency [10]

Oc1cccc(Nc2ccccc2)c1
inactive: Potency [1] > 92 µM | Potency [2] > 92 µM | Potency [3] > 92 µM | Potency [4] > 92 µM | Potency [5] > 92 µM | Potency [6] > 92 µM | outcome [7] | activity change, negative = cytotoxicity [8] -16.5% | Potency [9] | Potency [10]

CCCCC(CC)CNCC(CC)CCCC (stereo not given)
inactive: Potency [1] > 92 µM | Potency [2] > 92 µM | Potency [3] > 92 µM | Potency [4] > 92 µM | Potency [5] > 92 µM | Potency [6] > 92 µM | outcome [7] | activity change, negative = cytotoxicity [8] -7.79% | Potency [9] | Potency [10]

Nc1cccc(N)c1
inactive: Potency [1] > 92 µM | Potency [2] > 92 µM | Potency [3] > 92 µM | Potency [4] > 92 µM | Potency [5] > 92 µM | Potency [6] > 92 µM | outcome [7] | activity change, negative = cytotoxicity [8] -0.534% | Potency [9] | Potency [10]

O=C1OC(=O)c2cc([N+](=O)[O-])ccc21
inactive: Potency [1] > 92 µM | Potency [2] > 92 µM | Potency [3] > 92 µM | Potency [4] > 92 µM | Potency [5] > 92 µM | Potency [6] > 92 µM | outcome [7] | activity change, negative = cytotoxicity [8] -2.26% | Potency [9] | Potency [10]
